# Assay results reported in PubChem BioAssay AID2315 (National Center for Advancing Translational Sciences (NCATS), 2010).
# In all, about 290,000 compounds went through this assay and about 27,000 (9.3%) were called active. The sample holds actives, similar compounds and a random draw of the others, so the mix is not that of the screen. Unmarked numbers belong to inactive results. Cut-off read from the data, not from the text of the source: active = inhibition mostly above about 28% (no sharp cut-off); inactive = mostly below about 43%.
# Assay: A qHTS for Small Molecule Inhibitors of Shiga Toxin; note: 0% is about no effect
# Conditions: Vero cells, Shiga toxin protein synthesis inhibition reporter; at 38.7 µM, active compounds read high
row,SMILES,inhibition
1,COc1ccc(CNC(=O)CN(Cc2ccccc2Cl)C(=O)c2csnn2)cc1,-3.03%
2,CCCc1cc(C(=O)Nc2ccc(C(=O)OC)cc2)cs1,28.2%
3,Cc1ccccc1-c1nc(CS(=O)(=O)CC(=O)NC(C)c2ccccc2)c(C)o1 (stereo not given),-2.18%
4,Cc1cnc(CN(C)C(=O)C2CCC(=O)N(CCc3cccc(F)c3)C2)[nH]1 (stereo not given),-1.92%
5,CC(Sc1nc(-c2ccccc2)cc(C(F)(F)F)n1)C(=O)Nc1ccc2c(c1)OCO2 (stereo not given),-14.3%
6,Nc1nc(Nc2ccccc2)nc(NCCO)c1[N+](=O)[O-],16.8%
7,O=C1CN(C(=O)c2ccccc2F)C(c2ccc(F)cc2)c2cc(F)ccc2N1 (stereo not given),18%
8,Cn1c(-c2ccc(F)cc2)cnc1SCC(=O)NNC(=O)Cc1ccccc1,18.3%
9,Cc1cccc(NC(=O)C(C)SCc2ccccc2)c1 (stereo not given),30.2%
10,Cc1cc(C(=O)Nc2c(C)n(C)n(-c3ccccc3)c2=O)cs1,-6.98%
11,CC(CC(=O)Nc1ccc(F)cc1F)S(=O)(=O)c1ccc2c(c1)NC(=O)CO2 (stereo not given),-3.11%
12,N/C(=N\OC(=O)CC1CCCCC1)c1ccccc1,107% (active)
13,CCC1Oc2ccccc2N(CC(=O)NCCCN2CCN(CC)CC2)C1=O (stereo not given),-4.33%
14,Cc1c2cnn(CC(=O)NCCCN3CC(C)CC(C)C3)c(=O)c2c(C)n1Cc1ccc(Cl)cc1 (stereo not given),10.2%
15,COc1ccc2nc(NC(=O)[C@@H]3CCCN3C(=O)c3cccs3)sc2c1,60.1%
16,N#Cc1ccc(Cn2cc(C(=O)c3ccco3)c3ccccc32)cc1,92.3% (active)
17,Cc1ccc(N(Cc2ccc(C(=O)Nc3ccccc3C(=O)NCc3ccco3)cc2)S(C)(=O)=O)cc1C,-16.6%
18,Cc1ccc(C(=O)NC2CCN(C(=O)Nc3ccccc3Cl)CC2)cc1,-5.62%
19,CC(C)C[C@@H](COc1ccccc1)N1CCN(CC(C)C)CCC1=O,6.99%
20,CN(C)c1ccnc2sc3c(=O)n(Cc4ccccc4)cnc3c12,-12.3%
21,CCc1nn(CCCC(=O)Nc2ccc(C)c(C)c2)c(=O)c2cc3occc3n12,-3.08%
22,Cc1c(NC(=O)Nc2ccccc2)cccc1[N+](=O)[O-],-38.1%

row,SMILES,inhibition
1,Cc1ccc(-c2nnc(CN3CCN(C)CC3)o2)cc1,21.4%
2,O=S(=O)(NCCc1csc(-c2ccccc2)n1)c1cccnc1,129% (active)
3,O=C(Nc1cccc(Cl)c1)OCc1ccccn1,98% (active)
4,O=[N+]([O-])c1cccc(C2=NCCS2)c1,8.55%
5,Cc1cccc(N=C2NC(=O)/C(=C/c3cn(C)c4ccccc34)S2)c1,-7.28%
6,O=C(c1cccs1)N1CCN(C(=O)N2CCOCC2)CC1,-6.78%
7,Cc1nn(Cc2ccccc2Cl)c(Cl)c1C(=O)OC(C(=O)NC(N)=O)C(C)C (stereo not given),8.84%
8,CCOC(=O)C1(CCOc2ccccc2)CCN(Cc2cc(OC)cc(OC)c2)CC1,-16.1%
9,CCC(CC)C(=O)Nc1c2c(nn1-c1ccc(C)cc1)CS(=O)(=O)C2,-8.79%
10,O=C(COC(=O)c1n[nH]c2ccccc12)NCc1ccccc1,-4.54%
11,O=C(Nc1nc2c(F)cc(F)cc2s1)C1COc2ccccc2O1 (stereo not given),71.8% (active)
12,COc1ccccc1C(=O)CSc1cccc[n+]1[O-],-1.48%
13,Cc1nnc(NC(=O)C(c2ccccc2)c2ccccc2)s1,-9.41%
14,COc1ccc(NC2CCCN(C(=O)c3ccncc3)C2)cc1 (stereo not given),-17.1%
15,CC(C)C(=O)Nc1ccc(C(=O)NNC(=O)c2cccs2)cc1,28.6%
16,FC(F)(F)c1nnc2sc(-c3ccco3)nn12,7.08%
17,CCN(CC)c1ccc(/C=N/Nc2nc(C)cc(C)n2)c(O)c1,28.1% (active)
18,Cc1nn2cc(-c3ccc(Cl)cc3)cnc2c1Br,38.8% (active)
19,COc1ccc(-c2noc(CNC(=O)C(C)Oc3ccccc3)n2)cc1 (stereo not given),11.6%
20,Cc1nnc(SCC(=O)Nc2ccc(S(=O)(=O)Nc3ccc(Cl)nn3)cc2)s1,-5.8%
21,COc1ccc(C)cc1NC(=O)CN(C)S(=O)(=O)c1ccc2c(c1)n(C)c(=O)c(=O)n2C,3.45%
22,CC1(C(=O)N/N=C/c2cc3c(cc2Br)OCO3)CC1(Br)Br (stereo not given),-11.8%

row,SMILES,inhibition
1,C=CCSc1nnc(NC(=O)c2ccc(NC(C)=O)cc2)s1,26.6%
2,O=C(NCc1ccncc1)C1CCCN(S(=O)(=O)c2ccc(Br)cc2)C1 (stereo not given),-9.96%
3,Cc1ccc2nc(N(CCN(C)C)C(=O)C3=COCCO3)sc2c1,6.59%
4,COc1ccc(-n2ncc3c2CC(C)(C)CC3NC(=O)CCc2c(C)noc2C)cc1 (stereo not given),27.2%
5,CCC(C(=O)OC)n1cnc2c(oc3ccccc32)c1=O (stereo not given),27.3%
6,CCOc1cc(/C=C/c2nc3ccccc3c(=O)[nH]2)cc(Br)c1OC,31.4%
7,NC(=O)c1c(NC(=O)c2ccccc2)sc2c1CCCC2,68.2% (active)
8,CN1C(=O)C2(OCCCO2)c2cc(Cl)ccc21,-14.7%
9,CCc1ccc(N2CC(C(=O)N3CCCCCC3)CC2=O)cc1 (stereo not given),16%
10,O=C(OCc1ccccc1F)c1ccc2c(c1)OCCO2,104% (active)
11,CC(=O)Nc1ccc(N2C(=O)CC(Sc3nccc(C)n3)C2=O)cc1 (stereo not given),-3.46%
12,COc1ccc(OCCCn2cccc2/C=C2/C(=N)N3OC(C)=CC3=NC2=O)cc1,47.7% (active)
13,Cc1ccc(NC(=O)c2c(NC(=O)CCC(=O)O)sc3c2CCCCC3)cc1,42.9% (active)
14,N#Cc1ccc(-c2nc3cc(C#N)c(C#N)cc3nc2-c2ccccc2)cc1C#N,56.6% (active)
15,Cc1nc2ccc(C(=O)O)cc2[nH]1,-11.9%
16,Cc1ccccc1NC(=O)N1CCCC1C(=O)NCc1ccccc1 (stereo not given),-8.06%
17,O=C(CC1NCCNC1=O)Nc1cc(Cl)cc(Cl)c1 (stereo not given),-12.8%
18,Cn1cc(Cl)c(C(=O)NNC(=S)Nc2cccc(Cl)c2)n1,49.5% (active)
19,CCc1cc(-c2nnc(SCC(=O)NC3CC3)n2C)cs1,14.1%
20,COc1ccc(/C=N/NC(=O)c2ccc(Cl)cc2)cc1COC(C)=O,-2.77%
21,O=C(/C=C/c1ccccc1[N+](=O)[O-])OC1CCCCC1=O (stereo not given),-5.74%
